Our source for the inhibition values is PubChem BioAssay AID602252 (Broad Institute, 2012).

The term inhibition denotes the relative decrease from the control value, in per cent.

Among all 300,000 compounds or so, about 2,700 (0.9%) were called active.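 Rule for the calls: active = mean inhibition of at least 30% with at least half of replicates also reaching 30%; inconclusive = no clear call, values can overlap the other calls; inactive = the rest.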 What follows is part of a selection rich in actives, with near analogues and random picks from the rest.

The experiment deals with Golgi-associated PDZ and coiled-coil motif-containing protein (Homo sapiens) (UniProt Q9HD26). Nature of the experiment: blockade of CAL PDZ-reporter peptide interaction – biochemical, fluorescence polarization, untagged CAL PDZ, HTS, primary screen (AID 602252).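 Note: 0% = DMSO neutral control and 100% = excess unlabeled competitor peptide PRC23.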 The note with it: purified CAL PDZ, TMR-peptide fluorescence polarization, 1 h; at 24.9 µM; active compounds read high. (Polarisation of emitted light reports the rotation of a fluorescent probe.)
As for `CCc1ccc(OC(C)C(=O)Nc2ccc(S(=O)(=O)Nc3cc(C)on3)cc2)cc1` (stereo not given), the inhibition is -5.02% (inactive).

As to `CN(C(=O)c1cccc(NC(=O)Cc2ccc([N+](=O)[O-])cc2)c1)C1CCC1`, the inhibition was -2.37% (inactive).

As for `COc1ccc(CC(=O)NC(C)c2ccc(Cl)c(Cl)c2)cc1S(=O)(=O)N1CCOCC1` (stereo not given), the inhibition is -1.91% (inactive).

Turning to `O=C1OC(Oc2ccc(Br)cc2)(c2ccccc2)c2ccccc21` (stereo not given), the inhibition was -1.95% (inactive).

For the compound `O=C(NCc1ccc2c(c1)OCO2)c1cc(F)c(F)cc1Cl`, the inhibition is -5.1% (inactive).

Consider `CCOC(=O)c1nnn(-c2nc(OC)nc(N(C)C)n2)c1-c1ccccc1`, for which the inhibition was 14.6% (inactive).

As for `COc1ccc(CNCCCn2cnc3c(OCc4ccccc4)ncnc32)cc1`, the inhibition is -2.18% (inactive).

For `CCN1CCN(C(=O)C2(NC(=O)Nc3cccc(F)c3)CCCCC2)CC1`, the inhibition was -0.757% (inactive).

On to `CCOC(=O)c1c(-c2cccc(C)c2)csc1NC(=O)c1c(-c2ccccc2)noc1C`, for which the inhibition was -0.763% (inactive).

For the compound `COc1ccc(CNC(=O)COc2ccccc2C(=O)c2cnn(-c3ccccc3)c2)cc1OC`, the inhibition is -9.89% (inactive).

Take `CN(CCc1ccccc1)C(=O)c1cccc(NC(=O)Cc2cccc(NC(=O)C3CCCN(C(=O)CCc4ccccc4)C3)c2)c1` (stereo not given): the inhibition was -1.89% (inactive).

Turning to `C=CCSc1nc2c(c(=O)[nH]c(=O)n2C)n1Cc1ccccc1`, the inhibition was 59.3% (active).

Regarding `Cc1csc(SCC(=O)N(c2ccccc2)C(C)C)n1`, the inhibition was -3.25% (inactive).

For the compound `CCOC(=O)c1c(-c2ccc(-c3ccccc3)cc2)csc1NC(=O)CCC(=O)O`, the inhibition is 39.2% (active).

On to `COc1cc(N=Cc2c(O)c3ccccc3oc2=O)c(OC)cc1Cl`, for which the inhibition was 36.3% (active).

Consider `C=CC[C@H](CC(=O)N(CCO)Cc1ccccc1)C(=O)N[C@@H](COC(=O)[C@@H](CC=C)Cc1ccc(F)cc1)Cc1ccccc1`, for which the inhibition was -5.7% (inactive).

Turning to `Cn1nc(C(C)(C)C)c([N+](=O)[O-])c1C(N)=O`, the inhibition was -0.311% (inactive).

`COc1ccc(C(CNC(=O)c2cccc(S(=O)(=O)Nc3ccc(Br)cc3)c2)N(C)C)cc1` (stereo not given): the inhibition was -3.75% (inactive).

`Cc1nc(N)[nH]c(=O)c1Oc1cccc(C(F)(F)F)c1`: the inhibition is 71.1% (active).

On to `O=[N+]([O-])c1cccc(S(=O)(=O)NCc2ccccn2)c1`, for which the inhibition is -3.81% (inactive).

Turning to `C=CCn1c(=O)c(C(=O)Nc2ncccc2O)c(O)c2ccccc21`, the inhibition was -2.5% (inactive).

On to `Cc1cc(S(=O)(=O)NCc2ccccn2)c(Cl)cc1Cl`, for which the inhibition was -2.31% (inactive).

On to `CC(=O)c1c(C)[nH]c(C(=O)OCC(=O)Nc2c(C)cccc2C)c1C`, for which the inhibition is 4.23% (inactive).

Turning to `CCOc1cc(C(=O)N(Cc2ccccc2)c2ccc(C)cc2)ccc1OCC(=O)N1CCOCC1`, the inhibition is -2.56% (inactive).

For the compound `COc1ccc(S(=O)(=O)Nc2ccc(O)c(Sc3nc4ccccc4s3)c2)cc1`, the inhibition is 40.1% (active).
